A selection: hits, their analogues and other compounds. The true share with any hit is near 3%.
esBAF inh = Bmi1 luciferase reporter increase in mESCs, primary screen, esBAF inhibitor project, mouse ES cells, Bmi1 luciferase knock-in, single point | 24 h; 100% = twice the neutral-well signal | 350,000 tested, 2% active | reporter increase, % at 12.5 µM; in the data active = activation above about 40%; inconclusive = no clear call, values can overlap the other calls;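 note: 0% = median of the plate's neutral control wells and 100% = double that signal; a rise in the Bmi1 reporter signal indicates esBAF inhibition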
PfHsp90 yeast 2 = growth inhibition of PfHsp90-expressing yeast, primary screen, antimalarial PfHsp90 inhibitor project, S. cerevisiae, BacTiter-Glo luminescence, single point, set 2. BacTiter-Glo ATP, 48 h; yeast lacking PDR1 and PDR3 efflux regulators. inhibition, % at 9.4 µM. 310,000 tested, 0.32% active. AID 504621, 2011;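 active = every replicate shows inhibition above about 80%, whatever the replicate mean, limit read from the data; inconclusive = mean inhibition reaches the set limit but some replicate falls short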;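 note: 0% = DMSO neutral controls and 100% = 20 µM radicicol positive controls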
Vif imaging = HIV Vif self-association inhibitors, primary screen, imaging, HEK293T, single point; HEK293T cells, Vif self-association by quenched fluorescence, 24 h; inhibition, % at 7.49 µM; 340,000 tested, 0.35% active; in the data active = inhibition above about 50%, passing the limit was not always enough; inconclusive = no clear call, values can overlap the other calls; inactive = below about 31%
MITF act = activators of MITF-driven TRPM1 promoter reporter, primary screen, cell-based, SK-MEL-5, luciferase, single point; SK-MEL-5 TRPM1-promoter luciferase, 24 h; % of positive control, neutral wells = 0; activation, % at 12.5 µM; 300,000 tested, 0.75% active;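 active = mean activation of at least 80% with every replicate also reaching 80%; inconclusive = mean reaches 80% but some replicate falls short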;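 note: 0% = neutral control wells and 100% = parthenolide positive control wells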
Glyco luc inh = increase of ERlucT glycosylation luciferase signal, primary screen, N-linked glycosylation inhibitor project, D54 ERlucT cells, luminescence, set 2; 360,000 tested, 0.23% active; D54 ERlucT glycosylation luciferase reporter, 24 h; percent of 100 nM tunicamycin response; AID 588692, 2011; reporter increase, % at 12.5 µM;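 active = mean luciferase reporter signal, scaled so untreated is 0 and the glycosylation-blocking control 100, at or above a set limit in every replicate; inconclusive = mean reaches the limit but not every replicate does; inactive = mean below the limit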;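 note: luciferase carries N-glycosylation sites so blocking glycosylation raises the light; 0% = median of neutral control wells and 100% = median of 100 nM tunicamycin wells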
Wnt act = Wnt/beta-catenin pathway activators, primary screen, cell-based, plate reader, single point | activation, % at 9.35 µM | Wnt/beta-catenin reporter cell assay, activator | 300,000 tested, 1.2% active; in the data active = activation above about 30%, passing the limit was not always enough; inconclusive = no clear call, values can overlap the other calls;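 note: 0% = neutral control wells and 100% = positive control wells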
Ring1 derepress = Ring1 mRNA increase in mouse ESCs, confirmation, esBAF inhibitor project, cell-based, mouse ESC, RT-qPCR, cherry-pick. shares compounds with esBAF inh. mouse ESC E14, Ring1 mRNA RT-qPCR fold change. fold change at 33 µM. 550 tested, under 10 active. AID 743176, 2013;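 active = Ring1 gene expression raised more than 2-fold over untreated cells in both replicates at either tested dose; inconclusive = only one replicate above 2-fold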;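 note: Ring1 transcript normalised to actin housekeeping signal by TaqMan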
esBAF Fgf4 qPCR = Fgf4 mRNA decrease in mouse ESCs, confirmation, esBAF inhibitor project, cell-based, mouse ESC, RT-qPCR, cherry-pick; Fgf4 expression fold change at 33 µM; shares compounds with esBAF inh; 550 tested, 4% active; AID 743177, 2013; mouse ESC E14, Fgf4 mRNA qPCR fold change; active compounds read low;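 active = Fgf4 expression under 0.8 fold of control in both repeat measurements at one or both tested doses; inconclusive = under 0.8 fold in just a single repeat measurement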;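 note: Fgf4 transcript normalised to actin in duplex TaqMan qPCR; cells exposed to compound for 24 h before lysis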
Bmi1 derepress = esBAF inhibition via Bmi1 de-repression, confirmation, cell-based, RT-qPCR, mouse ESC, single point, cherry-pick; mouse ESE14 ES cells, Bmi1 mRNA qPCR fold; active compounds read high; fold change at 33 µM; 550 tested, under 10 active; shares compounds with esBAF inh;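 active = Bmi1 expression fold change above 6 at either tested concentration, seen in replicate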;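 note: higher fold means more Bmi1 de-repression and stronger esBAF inhibition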
A549 tox SP = A549 cell cytotoxicity, cytotoxicity control, plate reader, single point, cherry-pick. shares compounds with esBAF inh. cell viability change % (negative = cytotoxic), % at 25 µM, hits read low. 550 tested, under 10 active. AID 743188, 2013; call rule not given here
HepG2 cytotox SP = HepG2 cell cytotoxicity, cytotoxicity control, plate reader, single point, cherry-pick. shares compounds with esBAF inh. active compounds read low. activity change, negative = inhibition, % at 25 µM. 550 tested, 4% active; in the data active = activity change below about -50%
HEK293 cytotox SP = HEK293 cell cytotoxicity, cytotoxicity control, plate reader, single point, cherry-pick; shares compounds with esBAF inh; activity change, negative = inhibition, % at 25 µM, hits read low; 550 tested, 3% active; AID 743190, 2013; in the data active = activity change below about -38%, passing the limit was not always enough
The depositor's hits bear a star; ? = inconclusive; / = no result shown.

SMILES	esBAF inh	PfHsp90 yeast 2	Vif imaging	MITF act	Glyco luc inh	Wnt act	Ring1 derepress	esBAF Fgf4 qPCR	Bmi1 derepress	A549 tox SP	HepG2 cytotox SP	HEK293 cytotox SP
NNC(=O)c1nc2ccccc2s1	68*	/	9	/	0	-1	1.2	0.83	1.7	-5	-48	-10
COc1ccc(OC)c(C2CC(c3ccccc3)=NN2C(=S)Nc2ccccc2)c1 (stereo unspecified)	/	0	13	-12	14	-11	/	/	/	/	/	/
O=c1sc(N2CCN(c3ccc(F)cc3)CC2)nc2ccsc12	62*	-38	68*	/	-2	26	1.3	0.94	1.6	3	-13	-9
Cc1cc(C)c2nc(N3CCN(C(=O)c4cccs4)CC3)sc2c1	/	/	9	2	-1	2	/	/	/	/	/	/
O=C(Cc1cccs1)Nc1nc2c(s1)CCCC2	59*	/	-13	56	-15	13	1	0.79*	1.3	-28	9	-55*
O=C(Nc1ccc(Cl)c(Cl)c1)N[C@H]1CC[C@@H](CCn2cc(C3CCCCC3)nn2)O[C@H]1CO	4	/	/	/	/	/	/	/	/	/	/	/
N#Cc1cc(N2CCCCC2)c([N+](=O)[O-])cc1C#N	/	-3	1	1	1	-3	/	/	/	/	/	/
CC1(C)Cc2c(c(N3CCCC3)nc3sc(C(=O)Nc4ccccc4)c(N)c23)CO1	59*	-22	5	51	1	9	1.4	1	0.96	-12	-12	-11
COc1cccc(NC(=O)N2CCN(c3cccc(C)c3C)CC2)c1	72*	/	-6	/	-2	0	1.1	1	1.2	-3	13	-5
Cc1c(NC(=O)CN2C(=O)NC(C)(c3ccc4c(c3)OCCO4)C2=O)c(=O)n(-c2ccccc2)n1C (stereo unspecified)	/	-3	-2	9	2	/	/	/	/	/	/	/
COCC(=O)n1nc(-c2ccc(C)cc2)nc1NCc1ccc(F)cc1	/	-7	-5	48	4	6	/	/	/	/	/	/
CCOc1ccc2nc(SCC(=O)NNC(=O)c3ccco3)c(C)cc2c1	-8	8	-4	/	-3	-3	/	/	/	/	/	/
O=C1N=C(N2CCCCC2)S/C1=C\c1ccccc1F	57*	-4	-2	/	2	9	1.4	?	1.7	4	-8	-4
COc1ccc(-n2nc(C(=O)NCC(=O)N3CCN(c4ccccn4)CC3)c3ccccc3c2=O)cc1Cl	/	-17	-3	29	-2	2	/	/	/	/	/	/
CC(=O)c1ccc(NC(=O)c2cc(C)nc3ccccc23)cc1	62*	-21	0	54	0	5	1.3	1.1	1.5	4	-27	-3
O=C(NC1CCCCC1)c1ccc2ccccc2c1O	83*	/	-2	/	-12	0	1.1	0.73*	1.9	-13	9	-50*
CCC(=O)c1ccc(N2CCC(C)CC2)c(F)c1	71*	/	21	71	1	8	1.4	0.9	1.7	1	-17	2
O=C(c1ccccc1)c1cc([N+](=O)[O-])ccc1N1CCOCC1	/	3	16	-7	20	-23	/	/	/	/	/	/
O=C(Nc1ccc(F)cc1)c1ccccc1F	85*	0	-3	82*	-2	22	1.3	1	1.6	-11	-3	-16
COc1ccc(OC)c(S(=O)(=O)N2CCN(CC(O)CN3CCOCC3)CC2)c1 (stereo unspecified)	-13	1	1	2	1	-1	/	/	/	/	/	/
Nc1nc(SCc2ccccc2)c2ncn(C3CCCCC3)c2n1	85*	11	-8	39	-2	9	0.99	0.78*	1.5	1	21	-10
CCCCOC(=O)c1ccc(OC(=O)c2cccnc2)cc1	23	31	11	9	0	/	/	/	/	/	/	/
Cc1cc(C)cc(OCC(=O)Nc2ccc3c(c2)OCO3)c1	-3	-7	-9	8	0	-1	/	/	/	/	/	/
OC(c1ccccc1)c1nc(/C=C/c2ccccc2)cs1 (stereo unspecified)	59*	/	4	/	-3	2	1.6	?	1.6	6	-5	-6
Cc1c(Cl)cccc1NC(=O)c1cc(C2CC2)on1	67*	-33	-5	44	0	7	1.5	1	1.5	-4	-13	-13
SMILES	esBAF inh	PfHsp90 yeast 2	Vif imaging	MITF act	Glyco luc inh	Wnt act	Ring1 derepress	esBAF Fgf4 qPCR	Bmi1 derepress	A549 tox SP	HepG2 cytotox SP	HEK293 cytotox SP
O=C(O)c1ccc2noc(-c3ccccc3)c2c1	82*	-2	2	53	3	/	1.1	?	1.5	3	9	2
COC(=O)C[C@H]1CC[C@H]2[C@@H](COC[C@@H](O)CN2S(=O)(=O)c2cn(C)cn2)O1	-6	/	/	/	/	/	/	/	/	/	/	/
CN(Cc1nccs1)C(=O)c1ccc2nc(Cc3ccccc3F)oc2c1	67*	24	4	113*	-4	26	1.2	0.94	1.4	-6	-18	-12
O=C(NC1CCCCCCC1)c1c(O)c2ccccc2[nH]c1=O	91*	-1	-2	100*	0	/	1.1	0.92	1.3	-6	18	-18
COc1cccc2sc(NC(=O)c3ccc(Br)s3)nc12	68*	/	-14	31	1	/	1.6	0.88	1.6	8	18	2
CS(=O)(=O)c1ccccc1C(=O)Nc1ccc(-c2nc3ccccc3o2)cc1	67*	16	16	72	-3	22	1.2	1.1	2.2	-6	0	4
CCCNC(=O)N1C[C@@H](O)COC[C@H]2O[C@H](CC(=O)N3CCN(C)CC3)CC[C@@H]21	-3	/	/	/	/	/	/	/	/	/	/	/
